Nine compounds from PubChem BioAssay (Tox21) can be followed below.

Inconclusive results are not listed. Active and inactive are the calls of the source. Unless noted, calls come from the whole dose curve; as a rule, active = well fitted curve in the direction sought with a large enough effect in the repeat runs; inconclusive = weak or mixed curves; inactive = no such curve, though single readings can be large; an effect the other way counts as inactive or inconclusive.

A short description of assay [1]: qHTS assay to identify small molecule antagonists of the thyroid receptor (TR) signaling pathway - cell viability counter screen (AID 743064). Note: nearly all actives have a fitted effect of over 50% in size. Note: potency is the fitted concentration of half-maximal effect. In outline:
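In rat pituitary GH3.TRE-Luc reporter cells co-exposed to compound and 1 nM T3 for 23.5 h, cytotoxicity was assessed with CellTiter-Fluor in the same wells, read by fluorescence.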
In general terms: In qHTS, concentration-response curves come from the screen itself.

Assay [2] can be described thus: qHTS assay to identify small molecule antagonists of the thyroid receptor (TR) signaling pathway (AID 743065). Note: nearly all actives have a fitted effect of over 55% in size. Note: potency is the fitted concentration of half-maximal effect. The method in brief: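 GH3.TRE-Luc rat pituitary cells carrying two TR response elements driving luciferase were plated for 4 h, given compound plus 1 nM T3 (final), and incubated 23.5 h at 37 C. ONE-Glo luminescence measured reporter inhibition; CellTiter-Fluor fluorescence tracked cytotoxicity.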

Assay [3] can be described thus: qHTS assay to identify small molecule antagonists of the estrogen receptor alpha (ER-alpha) signaling pathway - cell viability counter screen (AID 743074; calls by dose curve;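 note: HEK293 cells carrying ER-alpha-UAS-bla reporter stimulated with 17beta-estradiol; nearly all actives have a fitted effect of over 45% in size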; note: potency is the fitted concentration of half-maximal effect).
Assay [4] has as its target Estrogen receptor (Homo sapiens) (UniProt P03372). Briefly: qHTS assay to identify small molecule agonists of the estrogen receptor alpha (ER-alpha) signaling pathway (AID 743075; calls by dose curve;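 note: HEK293 GripTite cells with ER-alpha and UAS-driven beta-lactamase reporter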).
The target is the same in assay [5]. Briefly: qHTS assay to identify small molecule agonists of the estrogen receptor alpha (ER-alpha) signaling pathway using the BG1 cell line (AID 743079). Note: nearly all actives have a fitted effect of over 20% in size. Particulars: BG1Luc4E2 cells, ERE-luciferase agonist, 22 h; activation: at 70.3 µM (top of the series).
Assay [6] in a line: qHTS assay to identify small molecule antagonists of the estrogen receptor alpha (ER-alpha) signaling pathway using the BG1 cell line (AID 743080; calls by dose curve;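 note: BG1 cells stimulated with 17beta-estradiol alongside compound; nearly all actives have a fitted effect of over 25% in size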; note: potency is the fitted concentration of half-maximal effect). The method in brief:
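After 5 days in phenol-red-free 10% charcoal-stripped FBS medium, BG1-Luc-4E2 cells were seeded, left 24 h at 37 C, co-treated with compounds and 17beta-estradiol for 21.5 h, then assayed for viability and luciferase.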

Assay [7] in a line: qHTS assay to identify small molecule antagonists of the estrogen receptor alpha (ER-alpha) signaling pathway using the BG1 cell line - cell viability counter screen (AID 743081).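 Note: compound given together with 17beta-estradiol as the ER stimulus; nearly all actives have a fitted effect of over 45% in size.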 Note: potency is the fitted concentration of half-maximal effect.
The target in assay [8] is Aromatase (Homo sapiens) (UniProt P11511). Briefly: qHTS assay to identify aromatase inhibitors (AID 743083). Note: nearly all actives have a fitted effect of over 55% in size. Note: potency is the fitted concentration of half-maximal effect.
The nature of assay [9]: qHTS assay to identify aromatase inhibitors - cell viability counter screen (AID 743084).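 Note: cells stimulated with testosterone during compound exposure; nearly all actives have a fitted effect of over 55% in size.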 Note: potency is the fitted concentration of half-maximal effect.
In assay [10] the target is Aryl hydrocarbon receptor (Homo sapiens) (UniProt P35869). Briefly: qHTS assay to identify small molecule that activate the aryl hydrocarbon receptor (AhR) signaling pathway (AID 743085).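 For activation: HG2L7.5c1 human HepG2 liver cells with stably integrated DRE-driven firefly reporter.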 Note: nearly all actives have a fitted effect of over 15% in size. Note: potency is the fitted concentration of half-maximal effect. In outline:
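AhR agonist activity is inferred from enhanced light output of a DRE-controlled firefly luciferase reporter in HepG2 cells, measured with ONE-Glo following 24 h treatment at 37C.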

Assay [11] can be described thus: qHTS assay to identify small molecule that activate the aryl hydrocarbon receptor (AhR) signaling pathway - cell viability counter screen (AID 743086). Note: nearly all actives have a fitted effect of over 45% in size. Note: potency is the fitted concentration of half-maximal effect. In outline: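 HepG2-AhR-luc (HG2L7.5c1) cells, 4000/well, were preincubated 5 h at 37C, exposed to compound in qHTS format for 24 hr at 37C, then given CellTiter-Fluor for 30 min; viability was read as fluorescence in the reporter wells.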

Assay [12] concerns the target Peroxisome proliferator-activated receptor gamma (Homo sapiens) (UniProt P37231). Briefly: qHTS assay to identify small molecule agonists of the peroxisome proliferator-activated receptor gamma (PPARg) signaling pathway (AID 743094; active = well fitted activation curve with a large enough effect in the signal ratio in the repeat runs, not every such curve was filed as active; the % refers to the signal ratio). The method in brief: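 Cell-based bla reporter, HEK293H background, PPARg-driven UAS. Pre-incubation 5 h, 37C, 5% CO2. Compound 17 h, 37C. Substrate 1 h RT; fluorescence.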

Assay [13] can be described thus: qHTS assay to identify small molecule antagonists of the peroxisome proliferator-activated receptor gamma (PPARg) signaling pathway - cell viability counter screen (AID 743194). Note: nearly all actives have a fitted effect of over 55% in size. Note: potency is the fitted concentration of half-maximal effect. In outline:
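PPARg-UAS-bla HEK293H cells were plated, rested 5 h at 37 C, then treated with compounds plus rosiglitazone (50 nM final) for 17 h at 37 C; viability was then read by CellTiter-Glo luminescence after 30 min at room temperature.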

A short description of assay [14]: qHTS assay for small molecule agonists of the antioxidant response element (ARE) signaling pathway - cell viability counter screen (AID 743203; calls by dose curve; note: nearly all actives have a fitted effect of over 55% in size). In outline: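 Measured in the same wells as the beta-lactamase ARE reporter, this read-out is CellTiter-Glo luminescence from HepG2 ARE-bla cells given compounds for 16 hrs.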
Assay [15] can be described thus: qHTS assay for small molecule activators of the heat shock response signaling pathway - cell viability counter screen (AID 743209). Note: nearly all actives have a fitted effect of over 50% in size. In outline:
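Same-well multiplex: after 2.5 h room-temperature incubation with LiveBLAzer B/G substrate and fluorescence reading, CellTiter-Glo reagent was added to HSE-bla HeLa cells that had received compound for 5 h at 37 C; luminescence read after 30 min.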

Assay [16] concerns the target Peroxisome proliferator-activated receptor gamma (Homo sapiens) (UniProt P37231). Briefly: qHTS assay to identify small molecule antagonists of the peroxisome proliferator-activated receptor gamma (PPARg) signaling pathway (AID 743191; calls by dose curve; note: nearly all actives have a fitted effect of over 30% in size; note: potency is the fitted concentration of half-maximal effect). In outline: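 GeneBLAzer PPARg UAS-bla HEK293H cells carrying a UAS-driven beta-lactamase reporter were plated at 3000 cells/well, preincubated 5 h at 37C, then given compound for 17 h at 37C; LiveBLAzer B/G FRET substrate was read after 1 h at room temperature.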

Assay [17] can be described thus: qHTS assay for small molecule activators of the heat shock response signaling pathway (AID 743210; active = well fitted activation curve with a large enough effect in the signal ratio in the repeat runs, with a control signal flat, not every such curve was filed as active; the % refers to the signal ratio). The method in brief: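 Heat shock element–beta-lactamase HeLa reporter cells; qHTS with compounds for 5 h at 37 C; detection by FRET substrate fluorescence after 2.5 h at RT.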
For assay [18], the system named is thyroid hormone receptor (rat, GH3 cells). Briefly: qHTS assay to identify small molecule agonists of the thyroid receptor (TR) signaling pathway (AID 743066; calls by dose curve).
Assay [19] can be described thus: qHTS assay for small molecule agonists of the antioxidant response element (ARE) signaling pathway (AID 743202; active = well fitted activation curve with a large enough effect in the signal ratio in the repeat runs, not every such curve was filed as active; the % refers to the signal ratio). The method in brief: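 Following a 16 h, 37 C exposure of reporter HepG2 cells (ARE-driven beta-lactamase, 2,000 cells/well) to compounds, FRET substrate was applied for 2 h at room temperature and fluorescence intensity recorded.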

Peroxisome proliferator-activated receptor gamma (Homo sapiens), sequence (P37231 whole entry, looked up): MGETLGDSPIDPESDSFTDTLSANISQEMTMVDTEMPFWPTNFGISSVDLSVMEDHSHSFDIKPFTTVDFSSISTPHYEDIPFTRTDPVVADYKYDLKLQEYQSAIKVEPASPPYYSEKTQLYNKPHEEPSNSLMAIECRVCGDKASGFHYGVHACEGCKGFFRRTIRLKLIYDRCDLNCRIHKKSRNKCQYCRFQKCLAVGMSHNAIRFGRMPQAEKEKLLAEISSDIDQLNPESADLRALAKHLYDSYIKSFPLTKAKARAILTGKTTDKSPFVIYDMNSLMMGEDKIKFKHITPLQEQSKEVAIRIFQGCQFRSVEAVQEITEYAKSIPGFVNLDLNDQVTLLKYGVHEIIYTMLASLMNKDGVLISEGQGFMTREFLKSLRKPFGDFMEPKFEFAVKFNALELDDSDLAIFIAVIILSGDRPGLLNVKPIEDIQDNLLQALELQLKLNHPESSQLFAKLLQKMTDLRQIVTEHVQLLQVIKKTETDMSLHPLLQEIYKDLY
Aromatase (Homo sapiens), sequence (P11511 whole entry, looked up): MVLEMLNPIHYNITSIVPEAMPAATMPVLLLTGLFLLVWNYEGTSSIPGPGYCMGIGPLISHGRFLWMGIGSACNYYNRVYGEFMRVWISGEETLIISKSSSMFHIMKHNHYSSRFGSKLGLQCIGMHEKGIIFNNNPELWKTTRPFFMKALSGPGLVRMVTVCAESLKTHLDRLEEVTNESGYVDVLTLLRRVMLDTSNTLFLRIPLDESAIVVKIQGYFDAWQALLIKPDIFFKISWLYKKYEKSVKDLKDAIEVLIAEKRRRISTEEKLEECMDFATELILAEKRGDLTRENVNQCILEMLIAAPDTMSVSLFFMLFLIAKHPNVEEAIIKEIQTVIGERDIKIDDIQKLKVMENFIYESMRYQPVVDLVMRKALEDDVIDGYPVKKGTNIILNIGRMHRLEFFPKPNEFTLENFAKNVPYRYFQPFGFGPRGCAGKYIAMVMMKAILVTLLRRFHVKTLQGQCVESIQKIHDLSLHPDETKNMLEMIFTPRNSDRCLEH
Aryl hydrocarbon receptor (Homo sapiens), sequence (P35869 whole entry, looked up): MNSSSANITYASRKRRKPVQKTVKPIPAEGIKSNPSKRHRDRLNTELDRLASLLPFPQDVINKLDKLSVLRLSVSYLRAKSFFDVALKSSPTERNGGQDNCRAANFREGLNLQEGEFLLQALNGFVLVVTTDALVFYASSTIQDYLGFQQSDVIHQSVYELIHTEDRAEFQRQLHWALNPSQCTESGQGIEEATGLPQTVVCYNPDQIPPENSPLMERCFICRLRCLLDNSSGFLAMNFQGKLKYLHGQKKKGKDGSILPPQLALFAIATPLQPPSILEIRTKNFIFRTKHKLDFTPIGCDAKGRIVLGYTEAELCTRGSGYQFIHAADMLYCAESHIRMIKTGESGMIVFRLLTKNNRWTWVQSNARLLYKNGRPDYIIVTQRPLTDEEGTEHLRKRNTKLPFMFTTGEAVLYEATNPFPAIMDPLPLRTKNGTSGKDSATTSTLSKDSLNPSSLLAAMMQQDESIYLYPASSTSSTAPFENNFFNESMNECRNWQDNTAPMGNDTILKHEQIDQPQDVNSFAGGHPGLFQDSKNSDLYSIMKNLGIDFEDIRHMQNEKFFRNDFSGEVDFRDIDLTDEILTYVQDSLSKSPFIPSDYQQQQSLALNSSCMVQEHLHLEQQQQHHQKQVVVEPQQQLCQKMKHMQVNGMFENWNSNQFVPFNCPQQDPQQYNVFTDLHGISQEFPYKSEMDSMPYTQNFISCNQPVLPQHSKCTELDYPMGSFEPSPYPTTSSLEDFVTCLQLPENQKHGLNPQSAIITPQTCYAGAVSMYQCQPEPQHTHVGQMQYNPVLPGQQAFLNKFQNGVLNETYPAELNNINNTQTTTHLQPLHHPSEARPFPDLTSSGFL
Estrogen receptor (Homo sapiens), sequence (P03372 whole entry, looked up): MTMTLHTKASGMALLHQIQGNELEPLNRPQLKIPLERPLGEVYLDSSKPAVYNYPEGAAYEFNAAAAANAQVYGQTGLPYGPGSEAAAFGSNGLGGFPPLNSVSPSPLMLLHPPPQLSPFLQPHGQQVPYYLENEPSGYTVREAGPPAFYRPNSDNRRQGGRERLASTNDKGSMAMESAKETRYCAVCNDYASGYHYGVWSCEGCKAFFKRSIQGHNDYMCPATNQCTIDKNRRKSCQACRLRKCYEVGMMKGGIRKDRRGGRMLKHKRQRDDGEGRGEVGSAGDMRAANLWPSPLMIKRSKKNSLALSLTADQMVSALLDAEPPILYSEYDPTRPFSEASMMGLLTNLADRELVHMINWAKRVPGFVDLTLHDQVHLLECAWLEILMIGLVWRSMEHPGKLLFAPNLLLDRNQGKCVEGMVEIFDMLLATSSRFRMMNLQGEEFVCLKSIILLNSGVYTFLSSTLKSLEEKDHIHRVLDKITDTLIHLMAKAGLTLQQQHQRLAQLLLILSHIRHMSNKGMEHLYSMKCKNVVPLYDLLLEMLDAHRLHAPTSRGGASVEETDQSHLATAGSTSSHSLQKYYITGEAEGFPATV

As to `CN(C)CCC=C1c2ccccc2C=Cc2ccccc21`, the Potency was 15 µM (active) in [1] and 26.6 µM (active) in [2]. Also, the Potency entry in assay [3], in assay [4], in assay [5], in assay [6], in assay [7] and in assay [8] was “inactive” each time. Further, the Potency entry in assay [9], in assay [10], in [11], in assay [12], in [13] and in [14] was “inactive” in each case. The Potency result in assay [15] is “inactive”.

Take `CC(=O)NC1(c2cccc(F)c2)CCN(CC[C@@]2(c3ccc(Cl)c(Cl)c3)CN(c3ccccc3)C(=O)CO2)CC1`: the Potency in assay [1] is 7.72 µM (active); in assay [2], 10.9 µM (active); in assay [3] it was 39 µM (active); in [6], 54.6 µM (active); in [9], 48.7 µM (active); in [11], 43.4 µM (active). The values for the Potency in assay [16] and in assay [13] were 43.8 µM (active) and 34.8 µM (active), respectively. Moreover, the Potency result in assay [4], in assay [10], in [15] and in assay [17] was “inactive” in each case.

Turning to `c1ccc2c(c1)CCc1ccccc1N2`, the Potency entry in [1], in assay [2], in [7], in [8], in assay [11] and in assay [12] was “inactive” each time. In addition, the Potency result in assay [16], in assay [13], in assay [19], in [14], in assay [15] and in [17] was “inactive” each time. Moreover, in assay [18], the result was inactive.

Take `O=C1c2ccccc2C(=O)c2c(O)c(O)cc(O)c21`: the Potency in [1] is 54.5 µM (active); in assay [9], 27.3 µM (active); in [10], 10.9 µM (active). Also, in [18], the outcome was inactive. In addition, the Potency entry in assay [3], in assay [4], in assay [8], in [12], in assay [13] and in assay [15] was “inactive” in each case. Moreover, in [17], the Potency result is “inactive”.

Regarding `O=[N+]([O-])c1cc(C2CCCCC2)c(O)c([N+](=O)[O-])c1`, the Potency in [1] was 9.66 µM (active); in assay [2] it was 3.85 µM (active); in assay [7], 6.09 µM (active); in assay [8], 17.2 µM (active); in assay [9], 17.2 µM (active); in assay [11] it was 30.5 µM (active). Also, the Potency entry in assay [4], in assay [10] and in assay [15] was “inactive” in each case.

As to `C=C(C)[C@@H]1CCC2=CCC[C@@H](C)[C@]2(C)C1`, the Potency result in assay [1], in assay [3], in assay [4], in assay [7], in assay [9] and in [10] was “inactive” each time. Further, the Potency result in [11], in [12], in assay [16] and in assay [14] was “inactive” throughout. For the same compound, in [18], the compound was called inactive.

Take `Cc1cc(=O)c2c(O)c3c(O)cc(=O)c4c3c3c(cc(O)c1c23)C(C)(C)C=4O`: the Potency was 0.841 µM (active) in assay [1] and 0.596 µM (active) in [2]. Further, the Potency entry in [9] and in assay [11] was “inactive” throughout.

With `CC[C@]1(O)C[C@H]2CN(CCc3c([nH]c4ccccc34)[C@@](C(=O)OC)(c3cc4c(cc3OC)N(C=O)[C@H]3[C@@](O)(C(=O)OC)[C@H](OC(C)=O)[C@]5(CC)C=CCN6CC[C@]43[C@@H]65)C2)C1`, the results for the Potency in assay [1], in assay [2] and in assay [6] were 0.106 µM (active), 0.0944 µM (active) and 0.0531 µM (active), respectively. Besides, the outcome in [18] was inactive. Besides, the Potency result in assay [7], in assay [8], in assay [10], in [11], in assay [16] and in [13] was “inactive” in each case. Also, the Potency entry in assay [15] and in assay [17] was “inactive” each time.

On to `CCCCCCCC/C=C\CCCCCCCCO`, for which the Potency entry in assay [1], in assay [2], in [7], in assay [8], in [9] and in assay [10] was “inactive” throughout. Also, the Potency entry in [11], in assay [12], in assay [16], in assay [13], in assay [19] and in assay [14] was “inactive” each time. In addition, the Potency result in assay [15] and in assay [17] was “inactive” throughout. For the same compound, the outcome in assay [18] was inactive.
